Assay outcomes deposited in PubChem BioAssay by National Center for Advancing Translational Sciences (NCATS).
FLuc inh: Photinus pyralis luciferase inhibition. P08659. purified P. pyralis luciferase, luminescence, biochemical. Potency, µM (titrated, usually from 115 µM), usual class: inhibitors. actives 2.5% (n = 76,000); further: nearly all actives have a fitted effect of over 65% in size
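FLuc 10nM, D-luciferin 10uM, ATP 10uM, Mg acetate 10mM, Tris acetate pH 7.5, Tween/BSA; cpd qHTS; enzyme added last; CCD luminescence.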
3T3 cytotox: NIH 3T3 cell cytotoxicity; actives 4.3% (n = 94,000); Potency, µM (doses to about 96.7 µM), hits mostly inhibitors; NIH 3T3 viability, CellTiter-Glo ATP luminescence, 48-72 h; further: nearly all actives have a fitted effect of over 55% in size
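ATP-dependent luminescence (CellTiter-Glo) served as the viability signal for NIH 3T3 cells treated with compound for 48 or 72 hr at 37 °C.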
GPT2 inh: GPT2 alanine aminotransferase inhibition; actives 0.25% (n = 100,000); Potency, µM (doses to about 57.7 µM), most hits filed as inhibitors; Q8TD30; Recombinant GPT2, coupled pyruvate oxidase/HRP Amplex Red fluorescence; further: nearly all actives have a fitted effect of over 60% in size
Target sequence (Q8TD30 whole entry, looked up): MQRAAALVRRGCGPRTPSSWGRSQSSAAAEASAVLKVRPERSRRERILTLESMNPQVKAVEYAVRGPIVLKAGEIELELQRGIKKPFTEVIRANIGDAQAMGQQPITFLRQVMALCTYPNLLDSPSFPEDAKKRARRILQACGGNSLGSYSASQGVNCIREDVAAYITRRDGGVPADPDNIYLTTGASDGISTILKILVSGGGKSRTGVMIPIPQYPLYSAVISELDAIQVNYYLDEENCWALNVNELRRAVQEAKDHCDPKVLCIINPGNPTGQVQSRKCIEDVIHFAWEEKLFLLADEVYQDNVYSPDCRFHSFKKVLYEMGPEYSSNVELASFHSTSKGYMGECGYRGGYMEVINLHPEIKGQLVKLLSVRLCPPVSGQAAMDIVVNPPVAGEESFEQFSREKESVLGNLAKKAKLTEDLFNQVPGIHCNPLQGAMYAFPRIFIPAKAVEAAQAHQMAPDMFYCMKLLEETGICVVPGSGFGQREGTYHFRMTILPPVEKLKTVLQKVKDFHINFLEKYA
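Fluorescence of coupled pyruvate oxidase/HRP/Amplex Red system (50uM Amplex, 30 min, dark) reports pyruvate formed by GPT2. Enzyme reaction: 10ng/uL GPT2, 2mM L-alanine, 250uM a-KG, 30 min room temperature, pH 7.5; 50uM AOA control.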
NPR1 antag: antagonists of human natriuretic peptide receptor Npr1; actives 1.6% (n = 76,000); AID 1347048; Potency, µM (top dose mostly 46.3 µM), actives largely listed as inhibitors; P16066; HEK293 hNpr1 GloSensor cGMP, ANP-stimulated luminescence; calls by dose curve; further: nearly all actives have a fitted effect of over 60% in size
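HEK293 cells stably expressing human Npr1 and cGMP GloSensor pGS-40F, loaded 2 h with 2% GloSensor reagent, given compound 30 min at room temperature. Luminescence read before and 20 min after 0.1 nM hNppA.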
HEK cytotox: HEK 293 cell cytotoxicity | HEK 293 viability, ATP luminescence (CellTiter-Glo), 48-72 h | Potency, µM (doses to about 115 µM), actives largely listed as inhibitors | actives 6.6% (n = 94,000); further: nearly all actives have a fitted effect of over 60% in size
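qHTS cytotoxicity; HEK 293, 250 cells/well; compound pinned; 48 or 72 hr, 37 degree Celsius, 5% CO2, 95% humidity; CellTiter-Glo, 10 min RT; luminescence (ATP).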
Npr1 antag conf: confirmation of human Npr1 natriuretic peptide receptor antagonists. shares compounds with NPR1 antag. HEK293 hNpr1 cGMP GloSensor luminescence, ANP-stimulated. Potency, µM (doses to about 57.6 µM), usual class: inhibitors. actives 76% (n = 1,400); calls by dose curve; further: nearly all actives have a fitted effect of over 70% in size
NPR2 antag: hNpr2 antagonism, selectivity versus Npr1 | HEK293 hNpr2 GloSensor cGMP luminescence, CNP-stimulated | AID 1347046 | shares compounds with NPR1 antag | Potency, µM (top dose mostly 57.6 µM), usual class: inhibitors | actives 67% (n = 1,400); calls by dose curve; further: nearly all actives have a fitted effect of over 70% in size
FLuc counter: counter-screen for Npr1 antagonists: firefly luciferase inhibitors; shares compounds with NPR1 antag; Potency, µM (titrated, usually from 57.6 µM), usual class: inhibitors; AID 1347047; purified FLuc enzyme, luminescence, Km substrate; actives 0.7% (n = 1,400); further: series mostly up to about 58 µM
GloSensor cGMP: control cell line activity, Npr1 antagonist counter-screen | shares compounds with NPR1 antag | HEK293 GloSensor cGMP, SNP-stimulated, luminescence | Potency, µM (top dose mostly 57.6 µM), most hits filed as inhibitors | actives 69% (n = 1,400); calls by dose curve; further: nearly all actives have a fitted effect of over 70% in size
A number is an active result; [ ] = dose if it differs, or a comment. Compounds with a hit are over-represented: about 10% of the library has one in this group of screens. Unless noted, the call rests on the fitted dose curve; in most records, active means well fitted curve in the direction sought with a large enough effect; inconclusive means small, poorly fitted or top-dose-only effect, or another doubt; inactive means no such curve, though single readings can be large; an effect the other way counts as inactive or inconclusive.

For O=C(c1ncccc1O)N1CCCC(CCc2cccc(C(F)(F)F)c2)C1 (centres undefined) the results were FLuc inh inactive, 3T3 cytotox inconclusive, GPT2 inh inactive[11.5 µM], NPR1 antag inactive and HEK cytotox inconclusive.
`COCCN1CCNc2nc(COc3ccccc3OC(F)(F)F)n(Cc3ccccc3)c2C1=O` gave FLuc inh inactive, 3T3 cytotox inconclusive, GPT2 inh inactive, NPR1 antag inactive and HEK cytotox inconclusive.
Screening CCc1cc(=O)n(CC(=O)N2CCN(c3ccccc3OC)CC2)c(-c2ccccc2)n1 returned FLuc inh inactive, 3T3 cytotox inconclusive, GPT2 inh inactive, NPR1 antag inactive, HEK cytotox 40µM, Npr1 antag conf inconclusive, NPR2 antag inactive, FLuc counter inactive and GloSensor cGMP inactive.
`O=C(NCc1ccccc1F)C1CCCN(Cc2cccc(-c3ccc(F)cc3F)c2)C1` (centres undefined) gave 3T3 cytotox inconclusive, GPT2 inh inactive and HEK cytotox inconclusive.
For COc1ccc(-c2nc(C(C)C)nc3c2CCN(C(=O)c2ccccc2F)CC3)cc1 the results were FLuc inh inactive, 3T3 cytotox inactive, GPT2 inh inactive, NPR1 antag inactive and HEK cytotox inconclusive.
For Fc1cccc(-n2cc(CN3CCCC4(CCOC4)C3)cn2)c1 (centres undefined) the results were FLuc inh inactive, 3T3 cytotox inactive, GPT2 inh inactive, NPR1 antag inactive and HEK cytotox inactive.
Cc1ccc(NC(=O)O[C@@H]2CC[C@]3(C)[C@H](CC[C@H]4OC(=O)C[C@H]43)[C@]2(C)CO)cc1 was read as FLuc inh inactive, 3T3 cytotox inactive, GPT2 inh inactive, NPR1 antag inconclusive, HEK cytotox inactive, Npr1 antag conf inconclusive, NPR2 antag inconclusive, FLuc counter inactive and GloSensor cGMP 39.6µM.
Screening Cc1nn(-c2ccc(F)cc2)c(Oc2ccc(F)cc2F)c1CCC(=O)NCC1CC1 returned FLuc inh inactive, 3T3 cytotox inconclusive, GPT2 inh inactive, NPR1 antag inconclusive, HEK cytotox inconclusive, Npr1 antag conf inconclusive, NPR2 antag inconclusive, FLuc counter inactive and GloSensor cGMP inconclusive.
Screening COc1cc2c(cc1OC)C(C[C@H]1CN(S(=O)(=O)c3cccs3)CC[C@H]1CC(=O)O)=NCC2 returned FLuc inh inactive, 3T3 cytotox inactive, GPT2 inh inactive, NPR1 antag inactive and HEK cytotox inconclusive.
Cn1ncc2c(C(=O)Nc3cccc(Cl)c3)cc(-c3ccc(Cl)nc3)nc21 was read as 3T3 cytotox inconclusive, GPT2 inh inactive and HEK cytotox inconclusive.
`CNC(=O)[C@@H]1C[C@H](Oc2cccnc2)CN1C(=O)CCc1c[nH]c2ccccc12` gave FLuc inh inactive, 3T3 cytotox inconclusive, GPT2 inh inactive, NPR1 antag inactive and HEK cytotox inactive.
`CNC(=O)c1cc(-c2ccccc2C)cc2c1OCCN2Cc1cccnc1` gave FLuc inh inactive, 3T3 cytotox inconclusive, GPT2 inh inactive, NPR1 antag inconclusive, HEK cytotox inconclusive, Npr1 antag conf inconclusive, NPR2 antag inconclusive, FLuc counter inactive and GloSensor cGMP inactive.
`Cc1nn(-c2ccccc2)c2c1C(C(C)C)N(C1CCN(C(=O)c3ccc(Cl)nc3)C1)C2=O` (centres undefined) gave 3T3 cytotox inactive and HEK cytotox inconclusive.
O=C1CC(c2ccccc2)N(S(=O)(=O)c2ccc3c(c2)CCC3)CCCCCN1 (centres undefined) was read as FLuc inh inactive, 3T3 cytotox inactive, GPT2 inh inactive, NPR1 antag inactive and HEK cytotox inactive.
Screening COc1ccc(CN2C[C@@H](F)[C@@H](OCc3nc4ccc(C(F)(F)F)cc4[nH]3)C2)cn1 returned FLuc inh inactive, 3T3 cytotox inconclusive, GPT2 inh inconclusive, NPR1 antag 31.6µM, HEK cytotox inconclusive, Npr1 antag conf 28µM, NPR2 antag 31.4µM, FLuc counter inactive and GloSensor cGMP inconclusive.
COc1ccc([S+](=O)([O-])N2CCC3(CC2)OCCN(CC2CC2)C3=O)cc1 was read as FLuc inh inactive, 3T3 cytotox inconclusive, GPT2 inh inactive, NPR1 antag inconclusive, HEK cytotox inconclusive, Npr1 antag conf 31.4µM, NPR2 antag inconclusive, FLuc counter inactive and GloSensor cGMP 31.4µM.
Screening COc1ccccc1C(=O)NCCn1ccn2nc(-c3ccc(C)c(C)c3)cc2c1=O returned FLuc inh inactive, 3T3 cytotox inactive, GPT2 inh inactive, NPR1 antag inactive and HEK cytotox inactive.
Screening Cc1cc2c(N3CCC(NCc4noc(C5CCC5)n4)CC3)ncnc2s1 returned FLuc inh inactive, 3T3 cytotox inconclusive, GPT2 inh inactive, NPR1 antag 2µM, HEK cytotox inconclusive, Npr1 antag conf 1.5µM, NPR2 antag 3.1µM, FLuc counter inactive and GloSensor cGMP 1.7µM.
O=C(Cc1ccc(F)cc1)Nc1cccc(-c2nnc3n2CCCC3)c1 was read as FLuc inh inactive, 3T3 cytotox inactive, GPT2 inh inactive, NPR1 antag inactive and HEK cytotox inconclusive.
For O=C(C1CC1)N1CCC(Cc2noc(-c3ccccc3)n2)C1 (centres undefined) the results were FLuc inh inactive, 3T3 cytotox inconclusive, GPT2 inh inactive, NPR1 antag inactive and HEK cytotox inactive.
OCC1(CC2CC2)CCCN(Cc2noc(C3CC3)n2)C1 (centres undefined) was read as FLuc inh inactive, 3T3 cytotox inactive, GPT2 inh inactive, NPR1 antag inactive and HEK cytotox inactive.
COc1ccc(-c2cnc3[nH]cc(CC(=O)Nc4ccc(OC)nc4)c3c2)cc1 was read as FLuc inh inactive, 3T3 cytotox inconclusive, GPT2 inh inactive, NPR1 antag inconclusive, HEK cytotox inconclusive, Npr1 antag conf inconclusive, NPR2 antag inconclusive, FLuc counter inactive and GloSensor cGMP inconclusive.
CC(C)C(=O)NCC1CN(Cc2ccccc2)C(=O)c2c(ccnc2-c2ccc(OCC(=O)O)cc2)O1 (centres undefined) was read as FLuc inh inactive, 3T3 cytotox inconclusive, GPT2 inh inactive, NPR1 antag 5.6µM, HEK cytotox 25µM, Npr1 antag conf 5.4µM, NPR2 antag 6.1µM, FLuc counter inactive and GloSensor cGMP 4.8µM.
`O=C(NC1CCCC1)NC1CCN(Cc2cccc(-c3cccs3)c2)CC1` gave 3T3 cytotox inactive, GPT2 inh inactive and HEK cytotox inconclusive.
